Measurements taken from PubChem BioAssay AID1259397 (Fisher Drug Discovery Resource Center, 2018).
“And” between values parts separate entries of the source, which are not always exact repeats. Equal entries are not always repeated. Among all 130,000 compounds or so, about 230 (0.18%) were called active.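 Rule for the calls: active = inhibition of cGAS enzyme activity at or above 60%; inactive = the rest.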 The full list was thinned out, with actives kept by preference.

biological target: Cyclic GMP-AMP synthase (Mus musculus) (UniProt Q8C6L5); assay: inhibitors of Mus musculus cyclic GMP-AMP synthase, initial high-throughput assay, cell-free, RapidFire MS (AID 1259397); settings: recombinant mouse cGAS, cGAMP by RapidFire MS; at 12.5 µM; stronger effect = higher value;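 note: enzyme stimulated by 45 bp dsDNA with ATP and GTP substrates; cGAMP share of summed cGAMP plus half ATP and half GTP signals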
Sequence (Q8C6L5 whole entry, looked up): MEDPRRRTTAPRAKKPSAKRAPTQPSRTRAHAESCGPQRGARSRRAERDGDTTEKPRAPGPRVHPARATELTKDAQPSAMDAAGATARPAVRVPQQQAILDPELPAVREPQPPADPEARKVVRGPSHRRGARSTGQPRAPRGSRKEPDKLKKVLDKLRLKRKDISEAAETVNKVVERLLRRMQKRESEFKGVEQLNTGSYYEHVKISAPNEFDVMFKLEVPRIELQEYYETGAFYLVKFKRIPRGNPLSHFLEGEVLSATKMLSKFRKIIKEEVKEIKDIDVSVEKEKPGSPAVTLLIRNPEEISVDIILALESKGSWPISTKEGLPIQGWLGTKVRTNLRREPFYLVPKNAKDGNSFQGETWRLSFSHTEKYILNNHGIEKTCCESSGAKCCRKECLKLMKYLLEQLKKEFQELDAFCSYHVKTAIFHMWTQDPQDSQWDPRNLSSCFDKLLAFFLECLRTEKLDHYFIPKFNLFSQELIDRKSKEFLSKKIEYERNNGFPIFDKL

inhibition, inactive:
COc1ccc(-n2c(C)nc3ccc(NC(=O)Nc4ccc(C)cc4C)cc3c2=O)cc1 -11.4%
O=C(CCc1nc2ccccc2s1)NC1CCN(Cc2ccccc2)C1 (stereo unspecified) -1.33%
Cc1cnn(CC2CCN(C(=O)c3ccccc3C3CCNC3)CC2)c1 (stereo unspecified) 3.82%
CCNC(=O)C1(C)CCN(Cc2ccc(C(=O)OCC)o2)C1 (stereo unspecified) -5.82%
NC(=O)Cn1nnc(-c2ccccc2Br)n1 -12.5%
COCCCn1c(C)c(C)n2c3c(=O)n(CC(C)C)c(=O)n(C)c3nc12 -5.91%
C=CCN(CC=C)C(=O)CSc1nc2scc(-c3ccc(F)cc3)c2c(=O)n1C 11.1%
COC(=O)CCC(=O)N1CCCC(C(=O)c2ccc(-c3ccccc3)cc2)C1 (stereo unspecified) -2.49%
CCC1(C)Cc2ccccc2-c2nc3[nH][nH]c(=S)n3c(=O)c21 (stereo unspecified) 15%
Cc1noc(CNC(=O)C2CC(=O)N(CC(F)(F)F)C2)n1 (stereo unspecified) 1.05%
CC(CC(=O)Nc1ccc(F)cc1)n1cncn1 (stereo unspecified) -11%
COc1cc(C)c(CN2CCN(C(=O)C3=COCCO3)CC2)cc1OC 0.561%
FC(F)C(F)(F)C(F)(F)C(F)(F)CNCc1ccco1 6.11%
Cc1cc(C)c(S(=O)(=O)Nc2ccc(-c3cn4ccc(C)nc4n3)cc2)c(C)c1 -25.3%
CC(Cn1ccnc1)NS(=O)(=O)c1ccccc1 (stereo unspecified) -2.43%
CC(=O)Nc1ccc(Cl)c(C(=O)N(C)CCc2nc3ccccc3[nH]2)c1 -12.1%
CCc1ccc2oc3c(c(=O)c2c1)C(c1cccc([N+](=O)[O-])c1)N(c1cc(C)on1)C3=O (stereo unspecified) -10.5%
O=c1oc2c(CN3CC4CC(C3)c3cccc(=O)n3C4)c(O)ccc2cc1-c1nc2ccccc2s1 (stereo unspecified) -0.297%
CC(N)=C(C#N)C(=O)COC(=O)C12CC3CC(CC(Br)(C3)C1)C2 -14%
Cc1ccc(NC(=O)C(C)N2CCCC(C(F)(F)F)C2)cc1 (stereo unspecified) -5.21%
CN1C(=O)Cc2cc(-c3csc(CCN4CCCCC4)n3)ccc21 -45.7%
COc1cc2c(cc1CNC1CCN(Cc3ccccc3)C1)OC(C)C2 (stereo unspecified) -13.3%
O=C(Nc1ccc(F)cc1)Nc1ccc(OC(F)F)cc1 -13.8%
O=C(Nc1ccccc1Cl)C(=O)N1CCC2(CC1)C(=O)Nc1ccccc12 -33.1%
COc1ccc(C(=O)NC2CC2)cc1OC1CCN(C/C=C/c2ccccc2)CC1 -2.34%
Cc1ccccc1NC(=O)Cn1cc(S(=O)(=O)c2ccc(F)cc2)c(=O)c2cc3c(cc21)OCO3 -8.2%
Cn1ccnc1CN(C(=O)c1scc2c1CCCC2)C1CC1 -27.6%
CC(=O)Nc1ccc(Cl)c(C(=O)NC(CCn2ccnc2)c2ccccc2)c1 (stereo unspecified) -10.1%
CCC(N)(C(=O)OC)c1ccccc1 (stereo unspecified) -5.42%
O=C(CCSCc1ccccn1)NCc1ccc(Br)s1 7.74%
CN(C(=O)c1ccc(=O)[nH]n1)C1c2ccccc2-c2ccccc21 -2.89% and -15.8%
O=S(=O)(c1ccc(Oc2nc(C(F)(F)F)nc3ccccc23)cc1)N1CCOCC1 -25.2%
COc1ccccc1CCc1nnc(CCC(=O)NC(C)CCn2cccn2)o1 (stereo unspecified) 2.62%
Cc1ccc(C)c(CNc2cccc(C(=O)N3CCC(O)CC3)c2)c1 -8.84%
CCCNC(=O)C1(C)CCCN(Cc2c(C)nn(-c3ccccc3)c2C)C1 (stereo unspecified) -6.24%
CCNC(=O)c1cc(Cl)ccc1NS(=O)(=O)c1cn[nH]c1 -6.14%
Cc1ccc(C(=O)N2CCCC(C(=O)NC3C4CCc5ccccc5C43)C2)cc1 (stereo unspecified) -4.85%
COC(=O)Cn1nc([N+](=O)[O-])n(CC(=O)OC)c1=O -9.81%
CC(=O)NN=C1CCCc2c(C)cc(C)cc21 23.5%
CCCOc1ccc(C(=O)NNC(=O)c2ccc[nH]c2=O)cc1 2.97%
CC1(C(=O)NCc2ccc3c(c2)OCO3)CCN1CCc1ccccc1 (stereo unspecified) -12.7%
CC1CN(Cc2ccccc2F)CCO1 (stereo unspecified) -0.301%
CC(Nc1cccc(Br)c1)N1C(=O)CCC1=O (stereo unspecified) -5.36%
Cc1cc(CN2CCN3C(=O)CNC(=O)C3C2)ccc1N1CCCC1 (stereo unspecified) -4.4%
Cc1c(C(=O)NCc2cccs2)sc(=O)n1Cc1ccccc1C(F)(F)F -4.53%
CC(C)Oc1ccc(-c2cncn2C)cc1 -19.6%
N#Cc1cccc(CN2CCN3C(C(=O)NCCCc4ccccc4)=COC3=NC2=O)c1 -8.68%
O=C1N(CCCc2ccccc2)CCCC12CCN(c1cnccn1)C2 (stereo unspecified) -11%
COc1ccc(CCn2c(SCCO)nc3c2c(=O)n(C)c(=O)n3C)cc1 -8.65%
Cc1nc(-c2cccs2)sc1C(=O)OCc1cc(=O)n2c(C)csc2n1 17.2%
O=C(CC1CSc2nccc(=O)n21)Nc1ccc(Oc2ccccc2)cc1 (stereo unspecified) -4.45%
Cc1ccc(-c2nc(CCNC(=O)c3cccc(C)c3)cs2)cc1 5.19%
CCCCN(CCCC)C(=O)c1[nH]c(C)c(C(C)=O)c1C -6.21%
CC(N)=C(C#N)C(=O)COC(=O)c1ccc([N+](=O)[O-])o1 -1.77%
C#CC(CC)(CC)NC(=O)c1ccc(S(C)(=O)=O)cc1 1.64%
CC(C)Cn1c(CN(Cc2ccccc2)CC2CC2)cnc1S(C)(=O)=O -12.5%
COc1ccc2c(c1)CCc1cc(C(=O)NC(C)c3c(C)nn(C)c3C)sc1-2 (stereo unspecified) 0.0306%
CC(C)C(NC(=O)c1ccco1)C(=O)N1CC(C)(C)C1(C)C (stereo unspecified) -1.92%
CC1=C(C(=O)N2CCC(N3CCC(C(=O)NCC4CCCO4)CC3)CC2)OCCO1 (stereo unspecified) -2.1%
CCN(CC(=O)NC(C)(C)C)c1cc(Cl)nc(N)n1 -6.72%
Cc1[nH]n(-c2nc(O)c(C)c(=O)[nH]2)c(=O)c1CCO -3.37%
CC(C)c1cc(C2CCN(C(=O)CN3CCOC3=O)CC2)[nH]n1 -25.2%
CCC(C(=O)N1CC=CCC1)n1cc(C(C)=O)c2ccccc21 (stereo unspecified) -14.3%
COC(=O)C[C@H]1[C@]2(C)C[C@@]34OC5(C)OC6(C(OC(C)=O)[C@@]3(OC(C)=O)[C@H]2OC(C)=O)C2CC(=O)O[C@@H](c3ccoc3)[C@]2(C)CCC6(O5)[C@]14C (stereo partly specified) 1.62%
COc1ccc(NC(C)=O)cc1S(=O)(=O)Oc1ccc2c(c1)CCC2 -14.7%
CCc1ccc(C(=O)NNC(=S)Nc2sc(CC)cc2C(=O)OC)s1 -2.22%
Cc1cccc[n+]1CC(=O)C12CC3CC(CC(C3)C1)C2 -6.75%
O=C(NCCC(F)(F)F)c1csc(N2CCN(Cc3ccccc3)C2=O)n1 -6.72%
Cc1cc(C)n(C(=O)C(C)n2cc([N+](=O)[O-])cn2)n1 (stereo unspecified) -19.7%
COc1cc(C=C2SC(=S)NC2=O)cc(Br)c1O 12%
CN(C)/C=C(\C(=O)c1ccc(Cl)c(Cl)c1)c1nnnn1-c1ccccc1 -2.94%
N#Cc1ccc(F)c(COC(=O)c2cncc(Br)c2)c1 6.6%
CC(C)c1ccc2c(c1)CCCN2C(=O)CSC1CCS(=O)(=O)C1 (stereo unspecified) -7.34%
Cn1nnnc1SCCNC(=O)c1ccc2oc(Cc3ccccc3)nc2c1 3.65%
Cc1cc(-n2cnnc2)ncc1-c1ccc(O)cc1 -7.05%
CCCNc1nc2c(C)cccn2c(=O)c1C=C1SC(=S)N(CC(C)C)C1=O -5.08%
Cc1ccc(OCc2nc(C(=O)NC3CC(C)(C)NC(C)(C)C3)cs2)cc1 -17.3%
Cc1ccc(NC(=O)CN2Cc3ccccc3CC2C(N)=O)cc1 (stereo unspecified) -6.79%
COc1ccccc1CNC(=O)CC1C(=O)NCCN1Cc1ccccc1C (stereo unspecified) -7.58%
COc1ccccc1/C=C/C=C1\N=C(c2ccc(C(C)(C)C)cc2)OC1=O -5.55%
CCOc1ccc2c(c1)C(C)CC(C)(C)N2C(=O)C1CCN(C(=O)C2CC2)CC1 (stereo unspecified) -7.85%
OC(c1ccc(Cl)c(F)c1)c1ncc(-c2ccccc2Cl)[nH]1 (stereo unspecified) -1.95%
O=C(CN1C(=O)NC2(CCCC2)C1=O)N1CCN(C(=O)c2cccs2)CC1 -1.67%
O=C1NC(=O)C(=Cc2ccc(C(=O)O)cc2)S1 35.6%
Cc1nc2ccc(C(=O)N3CCC4(CC3)Nc3ccccc3C(=O)N4CCO)cc2[nH]1 -0.499%
CC(=O)OC(OC(C)=O)c1coc2c(F)cccc2c1=O 2.77%
COc1ccc(CC(=O)OCc2cc(-c3ccc4c(c3)OCO4)on2)cc1OC -7.02%
CCN(CCn1cccn1)C(=O)CC1C(=O)NCCN1C1Cc2ccccc2C1 (stereo unspecified) 3.93% and -3.95%
O=C(CCn1cnc2ccccc2c1=O)Nc1cc2c(cc1Br)OCCO2 -1.61%
COc1ccc(NC(=O)CCC2CCN(Cc3ccc(SC)cc3)CC2)c(OC)c1 -5.25%
CN(Cc1nc(-c2ccc(Br)s2)no1)c1nccs1 -1.14%
